These results are taken from PubChem BioAssay AID2069 (Sanford-Burnham Center for Chemical Genomics, 2009).

Out of some 1,200 compounds screened, about 210 (18%) were called active. No stated cut-off is given here; in the data, active means inhibition above about 30%; inactive means the rest. Only a sample is shown.

The term inhibition denotes the change of the read-out against control, counted positive when it falls.

The test can be described thus: fluorescence readout artefact check – biochemical, HTRF, uHTS, artefact control for SUMOylation inhibitor project, confirmation (AID 2069). As to conditions: HTRF interference counterscreen, at 35 µM, active compounds read high. For orientation: In TR-FRET formats the signal depends on donor and acceptor labels being close together.
With `N#Cc1c(N)n(CCOC(=O)c2ccc(Cl)cc2)c2nc3ccccc3nc12`, the inhibition was 10.8% (inactive).
On to `Cc1ccc(C)c(S(=O)(=O)c2c(N)n(/N=C/c3ccco3)c3nc4ccccc4nc23)c1`, for which the inhibition is -11.7% (inactive).
For `Cc1ccc(S(=O)(=O)N2CCCCC2)cc1NC(=O)COC(=O)c1c(F)cccc1F`, the inhibition was -11.4% (inactive).
Under `COc1ccc(OC)c(S(=O)(=O)NCCc2cn3ccsc3n2)c1` stands -8.15% (inactive); under `Cc1c(C(=O)c2ccc(Cl)cc2[N+](=O)[O-])c2ccccn2c1CCC#N`, 2.8% (inactive); under `CC(NC(=O)Nc1ccc(O)cc1)(C(F)(F)F)C(F)(F)F`, 1.45% (inactive).
Consider `Nc1ccc(N2CCCCC2)c2nonc12`, for which the inhibition was -23.7% (inactive).
`CCN(CC)C(=O)c1sc2nc(-c3ccncc3)[nH]c(=O)c2c1C`: the inhibition was 47.2% (active).
Consider `Cc1ccc2oc(-c3ccc(C)c(NC(=O)Cc4cccs4)c3)nc2c1`, for which the inhibition was 22.6% (inactive).
As for `CCOC(=O)C1=C(C)NC(=O)CC1c1cc2c(cc1[N+](=O)[O-])OCO2` (stereo not drawn), the inhibition was -4.35% (inactive).
With `N#Cc1cnn2c(-c3ccccc3)ccnc12`, the inhibition was 36.5% (active).
Consider `CC(=O)C1C(=O)C=C(c2ccco2)CC1c1ccccc1` (stereo not drawn), for which the inhibition is 0.4% (inactive).
Consider `COc1cccc(-c2[nH]nc3c2C(c2ccsc2)C(C#N)=C(N)O3)c1` (stereo not drawn), for which the inhibition is -11% (inactive).
On to `COc1cc(C2c3c(oc4ccccc4c3=O)C(=O)N2c2nccs2)ccc1O` (stereo not drawn), for which the inhibition is 7.95% (inactive).
For the compound `O=C(N/N=C/c1ccc(N2CCOCC2)cc1)c1ccccc1NS(=O)(=O)c1cccs1`, the inhibition is 24.1% (inactive).
As for `O=C(COC(=O)c1cc(-c2cccs2)nc2ccccc12)NCc1ccco1`, the inhibition is 16.3% (inactive).
On to `CCCN(CC1CC1)c1nc(N)c2c(N)nc(OC)cc2c1C#N`, for which the inhibition is 10.2% (inactive).
With `CCc1ccc(S(=O)(=O)/N=C2\C=CC(=O)c3ccccc32)cc1`, the inhibition was 7.75% (inactive).
Under `CSc1ccc(-c2cc(=O)c3ccccc3o2)cc1` stands 60.2% (active); under `COc1cccc(Cn2cccc(NC(=O)Nc3ccccc3C)c2=O)c1`, 0% (inactive); under `COc1ccccc1NC(=O)c1sc2nc(-c3ccco3)ccc2c1N`, 26.8% (inactive).
On to `NC1=NC(c2ccc(Cl)cc2)N(c2ccc(S(N)(=O)=O)cc2)C(N)=N1` (stereo not drawn), for which the inhibition was 6.2% (inactive).
Take `CN(C)/C=C1\Oc2ccc3ccccc3c2C1=O`: the inhibition is -6.85% (inactive).
With `CCCC(=O)Nc1ccc2oc(-c3cncc(Br)c3)nc2c1`, the inhibition was 19.6% (inactive).
On to `COc1cccc(OC)c1C(=O)N1CCNCC1`, for which the inhibition is -12.3% (inactive).
Under `O=C(O)c1ccc(C(=O)Nc2cccc3ccccc23)c(C(=O)O)c1` stands 4.4% (inactive); under `COCCn1c(N)c(C#N)c2nc3ccccc3nc21`, 43.9% (active).
On to `Nc1c(N2CCCC2)cc(Cl)c2nonc12`, for which the inhibition was 22.4% (inactive).
As for `O=[N+]([O-])c1ccc2nc(CCCc3nc4ccc([N+](=O)[O-])cc4[nH]3)[nH]c2c1`, the inhibition was 28.1% (inactive).
The figure for `COc1ccc(C2=NN(C(=O)CCCC(=O)O)C(c3cn(-c4ccccc4)nc3-c3ccccc3)C2)cc1` (stereo not drawn) is 4.9% (inactive); for `CC(C)(C)OC(=O)c1c(N)n(CCCN2CCCC2=O)c2nc3ccccc3nc12` it is 41.4% (active).
With `O=C(N/N=C/c1ccc(Cl)cc1)c1nc2ccc([N+](=O)[O-])cc2c(=O)[nH]1`, the inhibition was 8.95% (inactive).
Consider `Cn1c2ccc(Cl)cc2c2nc3ccccc3nc21`, for which the inhibition was 21.9% (inactive).
Regarding `C=CCn1c(N)c(C(=O)NCC2CCCO2)c2nc3ccccc3nc21` (stereo not drawn), the inhibition was 42.5% (active).
Turning to `CN(C)S(=O)(=O)c1cc(NC(=O)CNCc2ccccc2)ccc1Cl`, the inhibition is -6% (inactive).
With `CC(=O)c1cccc(NC(=S)Nc2cccc3ccccc23)c1`, the inhibition is 0.85% (inactive).
As for `CCCCCC(=O)Nc1ccc(-c2cn3cccnc3n2)cc1`, the inhibition is 49.3% (active).
In the case of `S=c1[nH]nc(-c2ccc(Cl)cc2)n1/N=C/C=C/c1ccco1`, the inhibition is -4.3% (inactive).
With `CC1=NN(c2ccc(C)cc2C)C(=O)C1C(c1cccc(O)c1)C1C(=O)N(c2ccc(C)cc2C)N=C1C` (stereo not drawn), the inhibition is -2.1% (inactive).
The figure for `COc1ccccc1C(=O)Nc1ccc(-c2nnn(CC(=O)NCc3ccco3)n2)cc1` is 13.7% (inactive).
The figure for `CN(C)c1cc(N/N=C/c2ccccc2C(F)(F)F)nc(N(C)C)n1` is -2.9% (inactive).
For the compound `CCc1nn(CC(=O)NC(C)CCc2ccccc2)c(=O)c2cc3cc(F)ccc3n12` (stereo not drawn), the inhibition was 16.4% (inactive).
`CCOC(=O)N1CCN(C(=O)c2cccn3c(=O)c4cc(Cl)ccc4nc23)CC1`: the inhibition is 43.5% (active).
As for `O=C(NN1C(=O)/C(=C/C=C/c2ccco2)SC1=S)c1ccncc1`, the inhibition was 16.8% (inactive).
In the case of `CCN(CC)CCOC(=O)c1ccc(N/C=C(/C#N)c2nc(-c3ccc(OC)c(OC)c3)cs2)cc1`, the inhibition is 6.75% (inactive).
The figure for `COc1ccc(-c2nc3c(c(SCC(=O)Nc4cccc(O)c4)n2)Cc2c(CO)cnc(C)c2O3)cc1` is -1.05% (inactive); for `NS(=O)(=O)c1ccc(NC(=O)c2ccc(-c3ccccc3)cc2)cc1` it is -3.1% (inactive).
The figure for `O=C(Nc1nnc(-c2ccccc2)o1)c1nc2ccccc2s1` is 11.1% (inactive); for `CCN(CC)Cc1c(O)ccc2c(=O)c(Oc3ccccc3OC)coc12` it is 42.6% (active).
Regarding `O=C(Nc1ccccc1)c1ccccc1CCc1ccccc1`, the inhibition is 2.45% (inactive).
For `COC(=O)c1scc(C)c1NC(=O)C(Cl)c1ccccc1` (stereo not drawn), the inhibition was 0.85% (inactive).
Under `Cc1ccc(NC(=S)Nc2cccc3ccccc23)cc1F` stands -5.85% (inactive); under `CCOC(=O)N1CCN(C(=O)c2cccn3c(=O)c4cc(Br)ccc4nc23)CC1`, 49.9% (active); under `COc1ccc(NCc2cc3ccccc3[nH]c2=O)cc1`, 11.8% (inactive).
With `Oc1cccc2c(NC(=S)Nc3ccc(SC(F)F)cc3)cccc12`, the inhibition is -6.1% (inactive).
Under `CCC(=O)OCCNc1cc(Sc2nccn2C)c2nonc2c1[N+](=O)[O-]` stands 8.05% (inactive); under `N#Cc1c(NC(=O)CSc2ncnc3sccc23)oc(-c2ccco2)c1-c1ccco1`, 7.1% (inactive).
Regarding `O=C(Nc1ccccc1)Nc1ccno1`, the inhibition was 47.1% (active).
As for `Nc1ccc2c(c1)C/C(=C/c1ccco1)C2=O`, the inhibition is 62.9% (active).
`COc1ccc(CN2C(=O)Cc3c2nc(N)c2c(N)nc(N4CCOCC4)c(C#N)c32)cc1`: the inhibition was 42.5% (active).
For the compound `N#Cc1c(N(CCO)CCO)nc(N)c2c(N)nc3c(c12)CC(=O)N3Cc1cccs1`, the inhibition was 25.1% (inactive).
For the compound `CC(=O)Oc1ccc2c(C)c(CC(C)O)c(=O)oc2c1` (stereo not drawn), the inhibition was 42.2% (active).
The figure for `O=C(Nc1cccc2cccc(NC(=O)c3ccco3)c12)c1ccco1` is -6.45% (inactive).
For `Cc1oc2c(c1C(=O)O)C(=O)c1ccccc1C2=O`, the inhibition was -5.95% (inactive).
Regarding `Cc1cccn2c(=O)c3cc(C#N)c(=NC(=O)c4ccco4)n(Cc4ccco4)c3nc12`, the inhibition is 23.1% (inactive).
Take `O=C(/C=C/c1ccco1)Nc1cccc2cccnc12`: the inhibition is 2.9% (inactive).
The figure for `N#Cc1c(N(CCO)CCO)nc(N)c2c(N)nc3c(c12)CC(=O)N3CC1CCCO1` (stereo not drawn) is 41.8% (active); for `COCCCNC(=O)c1cccn2c(=O)c3cc4ccccc4cc3nc12` it is 13.3% (inactive).
Under `O=C(CSc1nnc(SCc2ccccc2)s1)N/N=C/C=C\c1ccco1` stands 3.25% (inactive).
`O=C(O)CN1C(=O)/C(=C\c2cc([N+](=O)[O-])ccc2OCc2ccccc2Cl)SC1=S`: the inhibition is 8.45% (inactive).
As for `Cc1ccc(-n2c(-c3cc(-c4ccco4)[nH]n3)n[nH]c2=S)c(Br)c1`, the inhibition is 16.4% (inactive).
Under `O=C1CC(N2CCOCC2)=NN1c1ccc([N+](=O)[O-])cc1` stands -12.8% (inactive).
Regarding `Cc1c2c(=O)n(-c3nc4ccccc4s3)nc-2cc(O)n1Cc1ccccc1`, the inhibition was -12.7% (inactive).
`COc1cc2c(ccc3cc(OC)c(OC)c(O)c32)cc1O`: the inhibition was 24.2% (inactive).
As for `COc1ccc2nc3cccc(OC)c3nc2c1`, the inhibition is 11.7% (inactive).
`COc1ccc(CC2=C(O)c3ccccc3C(=O)C2=O)cc1`: the inhibition is -7.05% (inactive).
Consider `COc1ccc(-c2cc(=O)[nH][nH]2)cc1`, for which the inhibition was 2.7% (inactive).
The figure for `Cc1ccc(N2CSC3=C(C#N)C(c4cccs4)CC(=O)N3C2)cc1` (stereo not drawn) is -28.4% (inactive); for `CCOC(=O)Cn1c2ccccc2c2nc3ccccc3nc21` it is 25.7% (inactive).
Regarding `CN(CCC#N)C(=O)COC(=O)c1c2c(nc3ccccc13)/C(=C/c1ccco1)CC2`, the inhibition was 36.5% (active).
Regarding `CCOC(=O)C1CCN(C2=C(NS(=O)(=O)c3ccc(Br)cc3)C(=O)c3ccccc3C2=O)CC1`, the inhibition was -7.95% (inactive).
Turning to `Cc1ccc(O)c(CNc2cccc3cccnc23)c1`, the inhibition was -18.2% (inactive).
Under `O=c1cc2c(=O)oc3cc(O)c(O)oc3c2c(O)c1O` stands -3.8% (inactive).
The figure for `O=[N+]([O-])c1ccc(N2CCN(CCO)CC2)c2ncccc12` is -19.1% (inactive); for `O=C1OC(Nc2ccc3ncccc3c2)c2ccccc21` (stereo not drawn) it is 24% (inactive); for `Cc1ccccc1N=Cc1cccc(O)c1O` it is -6.55% (inactive).
Regarding `Cc1c(C(=O)Nc2ccc(F)cc2)cn2c(nc3ccccc32)c1C#N`, the inhibition is 19.4% (inactive).
Under `CN(c1ccccc1)c1cc(=O)[nH]c(=O)[nH]1` stands 0.55% (inactive); under `CCOc1ccc(N2CC(C(=O)NCc3ccc(F)cc3)CC2=O)cc1` (stereo not drawn), 34.9% (active).
With `Cc1ccc(C(=O)N[C@H](C(=O)Nc2cc(Cl)cc(Cl)c2)C(C)C)cc1`, the inhibition is 3.15% (inactive).
Consider `O=C(N/N=C/c1cc(Br)cc(Br)c1O)c1ccncc1`, for which the inhibition is 12.4% (inactive).
Regarding `CCOc1cc(CNc2ccc(N3CCN(C(C)=O)CC3)cc2)cc(Br)c1OC`, the inhibition was -8.4% (inactive).
As to `CCOc1cc(/C=N/N=C(\N)c2nonc2N)cc(Br)c1OCc1cccc2ccccc12`, the inhibition is 0.3% (inactive).
